A selection: hits, their analogues and other compounds. The true share with any hit is near 1.3%.
Tb PGK inh: inhibitors of T. brucei phosphoglycerate kinase; PGK/GAPDH coupled, Kinase-Glo luminescence, 60 min; AID 602233; actives 0.043% (n = 380,000); Potency, µM (top dose mostly 57.5 µM), hits mostly inhibitors; P07378; note: nearly all actives have a fitted effect of over 60% in size
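Luminescent ATP detection (Kinase-Glo Plus) follows a 60-minute room-temperature incubation, with wells lacking PGK as controls. Buffer: 100 mM TEA (pH 7.6), 5 mM MgCl2, 0.01% Tween-20. Coupling enzyme GAPDH (100 nM final) supplies unstable 1,3-BPG in-well.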
WRN helicase inh: WRN helicase (human) inhibition. Potency, µM (titrated, usually from 114 µM), most hits filed as inhibitors. actives 0.46% (n = 360,000). WRN helicase unwinding, fluorescent forked duplex, kinetic. Q14191. AID 651768; note: nearly all actives have a fitted effect of over 55% in size
Target sequence (Q14191 whole entry, looked up): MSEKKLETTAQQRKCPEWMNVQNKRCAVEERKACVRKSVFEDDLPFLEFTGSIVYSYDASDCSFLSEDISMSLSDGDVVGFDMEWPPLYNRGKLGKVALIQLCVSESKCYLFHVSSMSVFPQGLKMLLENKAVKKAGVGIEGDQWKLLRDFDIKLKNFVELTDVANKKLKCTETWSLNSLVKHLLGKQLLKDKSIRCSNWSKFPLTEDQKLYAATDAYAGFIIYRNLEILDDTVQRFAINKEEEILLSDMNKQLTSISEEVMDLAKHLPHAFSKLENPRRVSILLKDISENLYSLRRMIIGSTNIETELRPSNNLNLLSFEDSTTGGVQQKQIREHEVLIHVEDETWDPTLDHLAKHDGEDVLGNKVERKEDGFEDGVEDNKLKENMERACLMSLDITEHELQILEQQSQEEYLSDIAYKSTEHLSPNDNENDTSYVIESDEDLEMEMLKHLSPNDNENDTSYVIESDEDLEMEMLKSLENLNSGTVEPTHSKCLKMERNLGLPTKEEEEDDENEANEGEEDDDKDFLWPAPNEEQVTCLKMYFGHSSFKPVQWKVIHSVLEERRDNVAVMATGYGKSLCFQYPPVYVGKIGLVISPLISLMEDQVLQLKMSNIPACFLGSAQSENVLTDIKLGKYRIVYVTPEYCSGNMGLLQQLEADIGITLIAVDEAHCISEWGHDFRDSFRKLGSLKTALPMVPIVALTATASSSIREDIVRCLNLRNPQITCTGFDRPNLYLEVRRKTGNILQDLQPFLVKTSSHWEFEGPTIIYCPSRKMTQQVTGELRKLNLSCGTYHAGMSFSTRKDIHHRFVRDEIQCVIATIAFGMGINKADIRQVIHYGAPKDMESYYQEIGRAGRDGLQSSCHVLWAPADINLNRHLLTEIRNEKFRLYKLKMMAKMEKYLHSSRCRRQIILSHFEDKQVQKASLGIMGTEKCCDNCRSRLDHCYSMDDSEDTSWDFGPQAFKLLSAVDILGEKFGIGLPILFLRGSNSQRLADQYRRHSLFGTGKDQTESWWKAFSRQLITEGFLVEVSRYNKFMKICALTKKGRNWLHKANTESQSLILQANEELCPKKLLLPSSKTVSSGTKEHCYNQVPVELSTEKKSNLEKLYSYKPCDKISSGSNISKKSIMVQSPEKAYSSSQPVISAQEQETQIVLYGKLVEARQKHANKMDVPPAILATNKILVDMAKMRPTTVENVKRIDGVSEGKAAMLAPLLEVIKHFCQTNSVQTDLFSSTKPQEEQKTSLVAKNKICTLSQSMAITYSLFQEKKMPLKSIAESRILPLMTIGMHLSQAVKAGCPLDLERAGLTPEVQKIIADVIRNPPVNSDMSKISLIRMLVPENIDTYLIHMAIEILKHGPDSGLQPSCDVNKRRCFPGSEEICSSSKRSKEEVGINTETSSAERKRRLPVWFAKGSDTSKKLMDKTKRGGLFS
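Enzyme (20 nM final) and test compound sit together 15 min at room temperature before substrate addition. Substrate is a single-forked duplex oligonucleotide (100 nM) labelled with fluorophore and quencher, with 2 mM ATP; helicase unwinding raises red fluorescence, read kinetically.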
FEN1 inh-1: blocks human flap endonuclease 1; Recombinant FEN1 flap cleavage, fluorescence, 15 min; actives 0.35% (n = 390,000); P39748; Potency, µM (highest dose often 114 µM), hits mostly inhibitors; note: nearly all actives have a fitted effect of over 65% in size
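Recombinant FEN1 (10 nM) was preincubated with pin-transferred compounds for 15 min at room temperature, then flap DNA substrate (50 nM final) was added. Plates were read at 0 and 15 min, and normalized concentration–response data were fitted to a four-parameter Hill equation.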
GRP78 ERSR act: inducers of ER stress response in human glioma cells | U87-MG GRP78 promoter luciferase reporter, 16 h | Potency, µM, usual class: activators | actives 0.02% (n = 420,000) | AID 602332; note: series mostly up to about 76 µM; nearly all actives have a fitted effect of over 35% in size
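Stably transfected U87-MG human glioma cells carrying a GRP78-based luminescent sensor were seeded at 1000 cells/well, pin-dosed with compounds and incubated 16 h. Luciferase reagent was then added, and end-point luminescence was read after 10 min at room temperature.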
PI5P4K alpha inh: inhibitors of human PI5P4K alpha. PI5P4Kalpha enzyme, ADP-Glo luminescence, 60 min; active compounds read low. max response, %. actives 1.2% (n = 330,000). AID 652105; active = max response of -50% or lower; inconclusive = between -30% and -50%; inactive = -30% or higher; note: value at the top dose of about 77 µM
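Luminescence from ADP-Glo served as readout of PI5P4Kalpha activity in a qHTS format. Reaction: enzyme, substrate, compound, ATP at 5 microM final, 60 min at RT.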
Pin1 inhibitor: blocks the human prolyl isomerase Pin1 | actives 0.009% (n = 390,000) | Q13526 | Potency, µM (highest dose often 115 µM), hits mostly inhibitors | Pin1 FP peptide displacement, HiFluor488, 10 min; active = well fitted inhibition curve with a large enough effect in the polarisation, with a control signal flat, not every such curve was filed as active; inconclusive = small, poorly fitted or top-dose-only effect, or effect the other way, or a change in a side signal; inactive = no such curve, though single readings can be large or run the other way; the % refers to the polarisation
FEN1 inh-2: FEN1 inhibition, cherry-pick retest; shares compounds with FEN1 inh-1; FEN1 flap cleavage, TAMRA/BHQ2 fluorogenic DNA substrate; Potency, µM, actives largely listed as inhibitors; actives 79% (n = 880); AID 720498; note: nearly all actives have a fitted effect of over 60% in size
Numbers stand for hits; – = inactive; ? = inconclusive; · = not tested or not shown; [ ] = another dose, or the depositor's remark. Unless noted, calls come from the whole dose curve; as a rule, active = well fitted curve in the direction sought with a large enough effect; inconclusive = small, poorly fitted or top-dose-only effect, or another doubt; inactive = no such curve, though single readings can be large; an effect the other way counts as inactive or inconclusive.

SMILES	Tb PGK inh	WRN helicase inh	FEN1 inh-1	GRP78 ERSR act	PI5P4K alpha inh	Pin1 inhibitor	FEN1 inh-2
Cc1c(C(=O)O)c(O)cc2c1C(=O)c1c(O)c([C@@H]3O[C@H](CO)[C@@H](O)[C@H](O)[C@H]3O)c(O)c(O)c1C2=O	?	31.6µM	?	–	?	?	84.9
Cc1ccccc1C1(CC(=O)N2CCCCC2C)CC(=O)N(Cc2cccnc2)C1=O (stereo not given)	·	·	·	–	·	·	·
COC(=O)C(=O)/C=C(\O)c1c(C)cc(C)cc1C	–	–	?	–	–	–	38
O=C(O)c1c2cc(Br)ccc2nc2[nH]c(=O)[nH]c(=O)c12	–	–	–	–	–	–	·
C=C1C(=O)CC2=C1[C@](Cc1ccc(F)cc1)(C(=O)OC)N(C(=O)c1ccccc1)C2	·	–	·	·	–	·	·
Nc1ccc2c(c1Cl)C(=O)c1ccc(N)c(Cl)c1C2=O	?	–[11.6 µM]	?	–	–	?	?
COc1cc(OC)cc(C(=O)O/N=C(\N)c2ccccn2)c1	–	–	–	–	–	–	·
COc1cccc2c1C(=N)c1c(O)c3c(c(O)c1C2=O)CC(O)(C(C)=O)CC3OC1CC(N)C(O)C(C)O1 (stereo not given)	–	?	11µM	–	–	?	24
Cc1nc(Nc2nc3ccccc3o2)nc2c1CCCC2	·	·	·	·	·	–	·
O=C(O)c1cccc(N2C(=O)C=CC2=O)c1	–	–[11.6 µM]	·	–	?	·	·
O=[N+]([O-])c1ccc2c([N+](=O)[O-])ccc3c2c1CC3	–	–[11.6 µM]	·	–	-74	·	?
C#CC1(OC(C)=O)CCC2C3CCC4=CC(OC(C)=O)CCC4C3CCC21C (stereo not given)	·	·	·	–	·	·	·
COc1cccc(CN2C(=O)NC(C)(C3CCN(Cc4cnn(C)c4C)CC3)C2=O)c1OC (stereo not given)	·	·	·	–	·	·	·
O=C1c2ccccc2-c2onc3ccc(N4CCCC4)c1c23	–	22µM	22µM	–	–	?	38
CCOc1cccc(CN2CCC(n3cc(C(=O)N4CCCCC4)nn3)CC2)c1O	·	·	·	–	·	·	·
CCN(CC)c1ccc(/C=C/c2ccccn2)cc1	·	·	?	–	·	·	·
CCOC(=O)c1cc(C)[nH]c(=S)c1C#N	–	–	–	–	?	–	·
COc1ccccc1C(=O)NCCC(=O)Nc1nc2ccccc2[nH]1	–	–	–	–	–	–	·
Cc1nc2ccccc2nc1CN1CCOc2ccc(C(C)(O)COc3ccccc3)cc2C1 (stereo not given)	·	·	·	–	·	·	·
Cc1ccc(-c2csc(C3=C(O)CN(NC(=O)c4ccc([N+](=O)[O-])cc4)C3=N)n2)cc1	–	–	–	–	–	–	·
COc1ccccc1NC(=O)COC(=O)c1ccc([N+](=O)[O-])s1	–	–[11.6 µM]	–	–	–	?	7.6
Cc1cnc(C)c(-c2cccc3c2OC(CNC(=O)/C=C/c2ccncc2)C3)n1 (stereo not given)	·	·	·	–	·	·	·
Cc1nn(-c2ccccc2)c2c1C(c1ccc(O)c(O)c1)N1C(=N2)C(Nc2ccccc2)=Nc2ccccc21 (stereo not given)	–	–	–	–	–	?	·
CC(C)(C)OC(=O)Cc1nnc(-c2cc3ccccc3[nH]2)o1	·	·	·	·	·	–	·
CC(=O)Nc1ccc(NC(=O)COC(=O)c2ccc([N+](=O)[O-])o2)cc1	–	–[11.6 µM]	20µM	–	–	–	15
SMILES	Tb PGK inh	WRN helicase inh	FEN1 inh-1	GRP78 ERSR act	PI5P4K alpha inh	Pin1 inhibitor	FEN1 inh-2
COc1cc(-c2ccc3ncnc(NCc4ccc(C)o4)c3c2)cc(OC)c1OC	·	·	·	·	·	–	?
Cc1ncc2c(c1CNC(=O)c1ccc3c(c1)OCO3)CCN(C(=O)c1cnsn1)C2	·	·	·	–	·	·	·
O=[N+]([O-])c1ccc(C=Nc2cccc3ccccc23)s1	–	–	?	–	–	–	6
O=C(c1ccc2c3c(cccc13)C(=O)N(O)C2=O)N1CCCCC1	–	–[11.6 µM]	11µM	–	–	–	3
O=C(NNC(=O)c1cc(O)c(O)c(O)c1)NC1CCCCC1	–	–	28µM	–	–	?	?
O=C(Nc1cc(C(=O)Nc2ccccc2C(=O)O)cc(C(=O)Nc2ccccc2C(=O)O)c1)c1ccccc1	?	39.8µM	25.1µM	–	-81.5	?	33.8
COc1cc2[nH]c3c(N4CCN(c5ccccn5)CC4)ncnc3c2cc1OC	–	?	28µM	–	–	–	24
COc1ccc(/C=C2\SC(=O)N(CC(=O)Nc3ccc(O)cc3)C2=O)cc1OC	–	–	–	–	–	–	·
Cc1c(C)c2cccnc2c2ncccc12	–	–[11.6 µM]	15.8µM	–	–	–	42.6
NC(=O)[C@@H]1CCCN1C(=O)CCN1Cc2ccccc2OC(c2ccccc2F)C1 (stereo not given in full)	·	·	·	–	·	·	·
COC(=O)[C@@H]1CCCN1C(=O)c1c(OC)cc(=O)n2c1CCN(Cc1ccc(C)o1)CC2	·	·	·	–	·	·	·
COc1ccc2cc(CNCc3ccccc3Cl)c(N3CCCC(CO)C3)nc2c1 (stereo not given)	·	·	·	–	·	·	·
COC(=O)c1cccc(-c2cc(Cl)c3c(c2)CC(CNC(=O)c2cccnc2)O3)c1 (stereo not given)	·	·	·	–	·	·	·
O=c1ccc2c(-c3ccccc3)c3ccc(O)cc3oc-2c1	–	15.8µM	44.7µM	–	?	?	33.8
Cc1ccccc1C1=C/C(=C(\SS/C(C(=O)c2ccc(OCC(=O)O)c(Cl)c2Cl)=C2\C=C(c3ccccc3C)SS2)C(=O)c2ccc(OCC(=O)O)c(Cl)c2Cl)SS1	?	22µM	56µM	–	-98	·	?
C/C(=N\Nc1nc2ccccc2c(=O)n1O)c1ccco1	–	–[11.6 µM]	?	–	?	–	30
CCC(C)NC(=O)NC(=O)CSc1nnc(-c2ccccc2F)n1C1CC1 (stereo not given)	–	–	–	–	–	–	·
O=C1c2ccccc2C(=O)c2c1ccc(O)c2O	?	?	7.9µM	–	-74	?	7.6
O=C(Cc1cccc2c(=O)cc(-c3ccccc3)oc12)OCCN1CCOCC1	·	–	·	–	–	·	·
COc1ccc(CN2CCOc3c(cc(-c4cccc(OC)n4)cc3OC)C2)c(O)c1	·	·	·	–	·	·	·
COc1cc2nc(N3CCCN(C)CC3)nc(NC3CCOCC3)c2cc1OC	·	·	–	·	·	·	·
CCOC(=O)C(Cc1ccnc2ccccc12)=NO	–	–	–	–	–	–	·
O=C(NC1CCCCC1)C(c1ccncc1)n1c(=O)c(-c2ccccc2)nc2ccccc21 (stereo not given)	·	–	·	·	–	·	·
O=C1NN(c2ccc(Cl)cc2)C(=O)/C1=C\c1ccc(-c2cccc(C(=O)O)c2)o1	–	?	50µM	–	-69	?	67
Cc1cc(C)cc(N2C(=O)C3CC=CCC3C2=O)c1 (stereo not given)	–	–	–	–	–	–	·
Nc1c(C(=O)O)ccc2c1C(=O)c1ccccc1C2=O	–	?	50µM	–	-69	–	34
O=C(COC(=O)c1ccc([N+](=O)[O-])s1)NCc1ccc(F)cc1	–	–[11.6 µM]	–	–	–	–	6.7
